Ba CapD inh: blocks the Bacillus anthracis CapD enzyme; purified CapD enzyme, fluorescence intensity read-out; active compounds read low; z-score (test concentration not listed); 140,000 tested, 0.23% active; AID 492967; in the data active = z-score mostly below about -2.9, no sharp cut-off; inactive = mostly above about -1.9
* marks the source's active call; other numbers are inactive results; ! = a repeat was not active. The sample as a whole holds a higher share of hits than the screen did.

SMILES | Ba CapD inh
N#C/C(=C\c1ccco1)C(=O)C1CC1 | -4.28*
CCC1C/C(=C/c2ccco2)C(=O)/C(=C/c2ccco2)C1 (configuration not stated) | -2.48
N#CCSc1nsc(SCC#N)n1 | -0.02
COc1ccc(CCCOC(=O)NNC(=O)c2sc(-c3ccc(C(F)(F)F)cc3)nc2C)cc1 | 2.67
Cc1oc(-c2ccccc2)cc1C(=O)/C=C/N(C)C | -0.065
O=C(O)CN1C(=O)/C(=C\c2cc(Cl)cc(Br)c2O)SC1=S | -2.3
CCC(=O)N1CCc2cc(S(=O)(=O)Nc3ccccc3OC)ccc21 | 0.41
CCSc1nnc2c(n1)OC(c1ccc([N+](=O)[O-])o1)Nc1ccccc1-2 (configuration not stated) | -0.52
CCOC(=O)c1c(NC(C)=O)nc(SC)n1Cc1ccco1 | -11*
CCOC(=O)c1cc2ccccc2cc1O | -0.5
O=C(O)c1cc2cccc([N+](=O)[O-])c2[nH]1 | -4.63*
CCC1CCCCN1CC(O)COc1ccc2c(c1)OCO2 (configuration not stated) | -0.87
O=C(O)c1ccc(Cn2nc(N3CCCCC3)ccc2=O)o1 | -0.315
CCOc1ccccc1C1C(C#N)=C(SCC(=O)OCc2ccccc2)NC(=O)C1C#N (configuration not stated) | 0.205
COc1ccc(/C=C/C(=O)C2(O)CCCCC2)cc1 | -0.88
O=C(O)c1ccc(N2CCCCC2)cc1 | -0.065
CC(=NCCc1ccc(F)cc1)C1=C(O)c2ccccc2C1=O | -4.78*
COc1ccc(-c2nc3c(sc(=S)n3-c3ccccc3)c(=O)[nH]2)cc1 | 0.71
CCc1nc2c(cnn2-c2ccccc2)c2nncn12 | 0.715
COc1cccc(/C=N/N=C(N)N)c1O | 1.15
O=C(O)c1ccc(NC(=O)c2ccc3c(c2)C(=O)N(Cc2ccco2)C3=O)cc1 | -7.55*
COc1cc(C=C2C(=O)NC(=O)NC2=O)ccc1OCc1ccc(C(=O)O)cc1 | 0.84
CN(C)/C=C/C=C1\N=C(c2ccccc2)OC1=O | -6.99*
Cc1ccc(/C(N)=N/OC(=O)Oc2ccccc2)cc1 | -0.01
Cc1cc(S(=O)(=O)NC(C)C)ccc1OCC(=O)NCc1ccc2c(c1)OCO2 | -0.58
SMILES | Ba CapD inh
CCc1ccc(-n2c(=S)sc3c(=O)[nH]c(SCC(=O)O)nc32)cc1 | -4.3*
CSC(SC)=C(C#N)C(=O)c1cccc(C)c1 | -1.52
CCCn1c(/N=C/c2c[nH]c3ccccc23)nc2ccccc21 | -4.11*
O=C1CSC(c2cccc(C(F)(F)F)c2)N1c1ccc(F)c(Cl)c1 (configuration not stated) | 0.035
O=C(Nc1ccc(I)cc1)c1sc2cc(Cl)ccc2c1Cl | 1.98
Cc1ccc(NC(=O)c2cc(S(=O)(=O)N3CCc4ccccc4C3)ccc2F)cc1C | -0.57
CCOc1ccc(-n2c(=S)sc3c(=O)n(-c4ccccc4C)c(=S)[nH]c32)cc1 | -1.04
COc1cc(OC)cc(C2SC(N)=C(C#N)C(N)=C2C#N)c1 (configuration not stated) | -0.59
Cc1c(-c2csc(-c3ccno3)n2)sc2ccccc12 | -3.52*
CSC(SC)=C(C#N)C(=O)c1cccc(C(F)(F)F)c1 | -1.45
Fc1ccccc1C1N(Cc2ccccc2)CCN1Cc1ccccc1 | -0.3
CN(C)C(=O)/C(=C/C=C/c1ccccc1)NC(=O)c1ccccc1 | -3.1
Cc1ccc(OC(=O)OCSc2nn[nH]n2)cc1 | -7.11*
CCOC(=O)C1=C(O)c2ccccc2C1=O | 0.15
COC(=O)C1=CCCN(C)C1 | -0.545
COc1ccc(CCNC(=O)CCn2c(SCC(=O)Nc3cc(C)on3)nc3ccccc3c2=O)cc1OC | -0.41
COc1ccc(S(=O)(=O)N2CCN(Cc3cc4ccccc4o3)CC2)cc1OC | -0.53
O=C(CSc1ncccc1C(=O)NCc1ccccc1Cl)Nc1ccc(Br)cc1 | 0.02
O=C1NC(=S)NC(=O)C1=Cc1ccc(OCc2ccc(C(=O)O)cc2)c(Br)c1 | -4.99*
CN(CCOC(=O)Cn1cnc2ccccc2c1=O)C1=NS(=O)(=O)c2ccccc21 | -0.355
O=C(Nc1ccccc1)C(C(F)(F)F)C(F)(F)F | -3.58*
O/N=C1/CCCc2occc21 | -0.35
Cc1ccc(-c2cc(C(N)=O)on2)cc1 | -5.67*
COc1cc(C(=O)Nc2cc(-c3nc4cc(C(C)C)ccc4o3)ccc2Cl)cc(OC)c1OC | -1.06
NC(CC(=O)O)c1ccccc1[N+](=O)[O-] (configuration not stated) | -0.335
SMILES | Ba CapD inh
O=C(O)CN1C(=O)/C(=C\c2cc([N+](=O)[O-])ccc2O)SC1=S | -5.23*
CCOC(=O)c1c(NC(C)=O)nc(SC)n1Cc1cccs1 | -0.14
O=C(Nc1cc(C(=O)N2CC=C(c3ccccc3)CC2)ccc1N1CC2CC(C1)c1cccc(=O)n1C2)c1ccncc1 (configuration not stated) | 0.245
CCOc1cc(Br)c(Br)c(/C=C2\SC(=S)N(CC(=O)O)C2=O)c1O | -3.85*
CCCC(CCC)C(=O)Nc1ccccc1 | 0.705
COc1ccccc1NC(=O)c1cc2ccccc2o/c1=N\c1sc2c(c1C(N)=O)CCCC2 | 0.11
O=C(O)CCC(=O)N1CCc2cc(S(=O)(=O)NCc3ccccc3)ccc21 | -1.62
CCOc1cc(/C=C2/SC(=S)N(CC(=O)O)C2=O)ccc1OCc1ccccc1 | -0.765
CN(C)/C=C1\CCCc2ccccc2C1=O | -4.12*
O=C(c1cccs1)N1CCCCC1 | 0.445
Cc1cccc(-c2cc(C(=O)Nc3ccc(C(N)=O)cc3)c3ccccc3n2)c1 | -0.045
CC(CCOC(=O)NCCNc1ccccc1)c1ccccc1 (configuration not stated) | -0.075
Cc1cc2c(n1-c1ccc(C(=O)N3CCN(c4ccccc4)CC3)cc1)CCCCC2 | -0.89
CC(C)(C)c1ccc(CN2CCN(C(=O)OCCc3c[nH]c4ccccc34)CC2)cc1 | -1.17
Cc1ccc(-n2nnc3c(SCC(=O)N4CCCC4)ncnc32)cc1 | -0.25
O=C1NC(=O)C(=Cc2ccc(OCc3ccc(C(=O)O)cc3)c(Br)c2)C(=O)N1 | -0.22
Cc1ccc(C)n1-c1ccc(C(=O)O)cc1O | -8.96*
CCCN1C/C(=C\c2ccc(N(C)C)cc2)C(=O)/C(=C/c2ccc(N(C)C)cc2)C1 | 0.145
CCCCNC(=O)c1sc2nc3n(c(=O)c2c1C)CCC3 | 0.255
COc1ccc(S(=O)(=O)N(C(C)=O)c2ccc3oc(=O)sc3c2)cc1 | -3.3
O=C(c1ccc2ncccc2c1)N1CCN(c2ccccc2)CC1 | -0.245
COc1ccc(CCNC(=O)OCCCCc2ccccc2)cc1 | 0.215
CCC(C)Oc1c(Cl)cc(C#N)cc1OC (configuration not stated) | 1.34
COc1ccc(OC)c(NC(=O)c2cc3ccc(OC)cc3oc2=Nc2ccc(C(=O)O)cc2)c1 | 0.07
COc1ccc(NC(=O)c2nc(C)n(-c3cc(Cl)cc(Cl)c3)n2)cc1 | -0.26
SMILES | Ba CapD inh
CN1C(=O)/C(=C/c2ccc(I)o2)C(=O)NC1=S | -9.73*
Cn1cc(NC(=O)NCc2ccccn2)c2ccccc2c1=O | 19.5
O=C1c2ccccc2C(=O)N1CCSc1ccc(Br)cc1 | -0.57
O=c1cc(O)c2sc(Nc3ccccc3)nc2[nH]1 | 0.055
CC1(C)Cc2nc3nc(SCC(=O)c4ccccc4)n(-c4ccccc4)c(=O)c3cc2CO1 | 1.08
O=C(O)c1ccc(-n2c(-c3ccccc3)cc3c2CCCC3)cc1 | -0.13
Cc1ccc(-c2nn[nH]n2)cc1 | 0.305
CCc1ccc(-n2c(=S)sc3c(=O)[nH]c(SCC4OCCO4)nc32)cc1 | -1.52
CCOC(=O)C1CCN(c2nc(-c3ccccc3F)nc3ccccc23)CC1 | -0.02
N#CCSc1nnc(-c2cccs2)n1-c1ccccc1 | -1.38
CCOC(=O)/C(C#N)=N/Nc1sc(C(=O)OCC)c(C)c1C(=O)OCC | 0.97
CCOc1nc(S(=O)(=O)c2ccc(C)cc2)c(Cl)s1 | -0.155
CCc1ccc(-n2c(=S)sc3c(=O)[nH]c(SCC(=O)Nc4nccs4)nc32)cc1 | 0.14
